{
  "source": "PubChem BioAssay AID1851",
  "about": "(National Center for Advancing Translational Sciences (NCATS), 2009)",
  "note": "Several values for one entry are separate records, joined by “and”; a condition that tells them apart may be missing. Identical values can stand only once. The whole screen tested about 16,000 compounds, of which about 5,100 (32%) were called active. About 25% were inconclusive and are not listed. The call rests on the fitted dose curve; in most records, active means well fitted curve in the direction sought with a large enough effect; inconclusive means small, poorly fitted or top-dose-only effect, or effect the other way; inactive means no such curve, though single readings can be large or run the other way. Some of the results follow. On the % scale 0 is the no-effect control and ±100 the full control effect.",
  "data": [
    {"biological_target": "Cytochrome P450 3A4 (Homo sapiens) (UniProt P08684)", "sequence (P08684 whole entry, looked up)": "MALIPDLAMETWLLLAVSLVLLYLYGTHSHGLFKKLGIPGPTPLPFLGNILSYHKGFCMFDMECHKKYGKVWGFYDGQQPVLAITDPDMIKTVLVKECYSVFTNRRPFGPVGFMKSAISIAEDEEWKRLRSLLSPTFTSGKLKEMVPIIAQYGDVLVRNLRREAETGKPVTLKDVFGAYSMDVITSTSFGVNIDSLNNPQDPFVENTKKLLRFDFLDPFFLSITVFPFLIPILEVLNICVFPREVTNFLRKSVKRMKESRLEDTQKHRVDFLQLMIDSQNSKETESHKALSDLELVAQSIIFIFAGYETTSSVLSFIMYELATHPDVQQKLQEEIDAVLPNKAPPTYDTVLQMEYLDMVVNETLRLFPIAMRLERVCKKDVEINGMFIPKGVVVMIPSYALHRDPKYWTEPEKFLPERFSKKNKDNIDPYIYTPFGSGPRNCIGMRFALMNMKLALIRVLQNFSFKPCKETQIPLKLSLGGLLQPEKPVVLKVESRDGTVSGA", "assay": "Cytochrome panel assay with activity outcomes", "details": "recombinant CYP, pro-luciferin dealkylation, luminescence, p450-cyp3a4; series mostly up to 57.1 µM", "values": [
      {"smiles": "COc1ccccc1NC(=O)Cn1nnc(-c2ccccc2NC(=O)c2cc3ccccc3oc2=O)n1", "AC50": "3550 nM (active)"},
      {"smiles": "C[C@@H](C(=O)Nc1ccc2ccccc2c1)[C@H]1C[C@]1(C)[C@H](NP(=O)(c1ccccc1)c1ccccc1)c1ccccc1", "AC50": "2000 nM (active)"},
      {"smiles": "CS(=O)(=O)Nc1cccc(-c2nc(NCCN3CCOCC3)c3ccccc3n2)c1", "AC50": "15800 nM (active)"},
      {"smiles": "C=C[C@@]1(C)CC(=O)[C@@]2(O)[C@@]3(C)[C@@H](O)CCC(C)(C)[C@@H]3[C@H](OC(=O)CCN(C)C)[C@H](OC(C)=O)[C@@]2(C)O1", "AC50": "2510 nM (active)"},
      {"smiles": "O=C(CN(C(=O)CSc1nc2ccccc2o1)c1cccc(F)c1)NC1CCCCC1", "AC50": "12600 nM (active)"},
      {"smiles": "CC(C)(C)c1ccc(C(=O)Nc2ccc(NC(=O)c3ccco3)cc2)cc1", "activity, negative = inhibition": "11.7% [at 2.29 µM] (inactive)"},
      {"smiles": "Nc1nc(Sc2ccc([N+](=O)[O-])c3nonc23)c2[nH]cnc2n1", "activity, negative = inhibition": "-24.7% [at 11.4 µM] (inactive)"},
      {"smiles": "Cc1cnc(CNc2ncncc2-c2cccc(C#N)c2)cn1", "AC50": "2000 nM (active)"},
      {"smiles": "C[C@@H](C(=O)Nc1ccc2ccccc2c1)[C@H]1C[C@]1(C)[C@H](NC(=O)Oc1ccc(F)cc1)c1ccccc1", "AC50": "794 nM (active)"},
      {"smiles": "COC(=O)c1cc(NS(=O)(=O)c2ccc(N3CCCCCC3)c([N+](=O)[O-])c2)cc(C(=O)OC)c1", "AC50": "6310 nM (active)"},
      {"smiles": "COc1ccc2c(c1)C(=NN)c1cc(OC)ccc1-2", "AC50": "20000 nM (active)"},
      {"smiles": "COc1cccc(-c2cncnc2NCc2cnc(C)cn2)c1", "AC50": "1580 nM (active)"},
      {"smiles": "O=C(CSc1ccccc1C(=O)O)NCc1ccco1", "AC50": "inactive"},
      {"smiles": "Cc1cccc(CNc2ncncc2-c2cccnc2)c1", "AC50": "631 nM (active)"},
      {"smiles": "O=C(CCNC(=O)Cn1cnc2ccccc2c1=O)NCC1COc2ccccc2O1", "note": "(stereo not drawn)", "activity, negative = inhibition": "5.27% [at 2.29 µM] (inactive)"},
      {"smiles": "COc1ccc(NC(=O)N2CCCC3(CCN(C(=O)c4csnn4)CC3)C2)cc1", "AC50": "15800 nM (active)"},
      {"smiles": "NCS(=O)(=O)O", "activity, negative = inhibition": "-9.19% [at 11.4 µM] (inactive)"},
      {"smiles": "CCN1C(=O)[C@H]2[C@H]3[C@H](O)[C@H](O)C/C(=N/OC[C@@H](O)COCc4ccco4)[C@@H]3CC[C@@H]2C1=O", "activity, negative = inhibition": "-23.4% [at 11.4 µM] (inactive) and -18.4% [at 11.4 µM] (inactive)"}
    ]}
  ]
}
